Measurements taken from PubChem BioAssay (NCATS).
Inconclusive results are not listed. The source made the active and inactive calls. Calls follow the shape of the full dose curve. Non-standard residues stand in square brackets, D forms with d. Residues, ends and D or L forms follow the SMILES beside them. ξ: configuration not given here. ξL = CC(C)CC(N)C(=O)O

test: qHTS for inhibitors of Rabies Virus screened against the NCATS CANVASS Library (AID 1347402); conditions: Rabies virus infection cell assay; series mostly up to 45.9 µM; also: 0% is about no effect

SMILES	outcome	activity change, negative = inhibition
CO[C@@H](C[C@@H](C)[C@@H](O)/C=C/C=C/CNC(=O)C(C)(C)[C@H](O)\C(C)=C/C=C\C=C\Cc1cnco1)[C@]1(O)[C@@H](C)C(=O)N(C)[C@@]12COC2=O	inactive	–
CN1CCc2cc3c(c4c2[C@H]1[C@@H](O)c1ccccc1-4)OCO3	inactive	–
C=C[C@]1(C)CC[C@@H]([C@H](C)C(=O)OCC)O1	inactive	–
C/C=C1/C2=CCCN3C(=O)O[C@H]([C@H]1O)[C@H]23	inactive	–
COc1ccc2oc3c(OC)c(OC)c(OC)c(OC)c3c(=O)c2c1	–	-7.41% [at 9.14 µM] (inactive)
C[C@@]12CCC[C@@](C)(C(=O)O)[C@H]1C[C@@H](O)[C@]13C[C@H]4C[C@H](O[C@@]4(C)C1)[C@@H]23	inactive	–
C/C=C/[C@H]1[C@H]2C(=O)c3c(O)c(C)c(O)c(C)c3[C@]1(C(=O)O)C(=O)C=C2C	inactive	–
C=C1C[C@@]23C=CC(=O)[C@@](C)(CCC(=O)Nc4c(O)ccc(C(=O)O)c4O)C2C[C@@H]1C(O)C3 (stereo not given in full)	inactive	–
CC(C)[C@]12CC[C@@]3(C)[C@H](C)CC[C@H](O)[C@@]3(CC1)c1cc3c(cc12)[nH]c1ccccc13	inactive	–
CC1(C)C=Cc2c(ccc3c2OC[C@@H](c2ccc(O)cc2O)C3)O1	inactive	–
O=Cc1ccc2n1C[C@]1(C[C@H](O)[C@@H](CO)O1)OC2	inactive	–
CC(=O)[C@@H]1[C@@H](O)C[C@H]2[C@]3(C)CC[C@H]4C(C)(C)CCC[C@]4(CO)[C@H]3C[C@H]3OC(=O)[C@@H]1[C@@]32C	inactive	–
CC(C)(Br)[C@@H](Cl)C[C@H](Br)[C@](C)(Cl)/C=C/Br	inactive	–
C[C@@]12CCC[C@@](C)(C(=O)O)[C@H]1CC[C@@]13C[C@@H](CC[C@H]12)[C@](C)(O)C3	inactive	–
COc1ccc([C@@H]2c3cc4c(cc3C[C@H](C)C2C)OCO4)cc1OC (stereo not given in full)	inactive	–
C/C(=C\[C@@H](C)CC/C=C/CC/C=C/C(=O)O)[C@H](O)[C@H](C)C(=O)CCCC1CC(=O)NC(=O)C1	inactive	–
C[C@@]12C[C@@H](C[C@@H]3C(=O)O[C@@H](c4ccoc4)[C@H](OC(=O)c4ccccc4)[C@@H]31)OC2=O	inactive	–
CO[C@@H]1[C@H](O)[C@@H](C)O[C@@H](OC[C@@H]2C(C)OC(=O)/C=C/[C@H](C)C(O[C@@H]3O[C@H](C)CC4(OC(=O)O[C@@H]4C)C3O)[C@@H](C)CC(C)C(=O)/C=C/[C@H]3OC23)[C@@H]1OC (stereo not given in full)	inactive	–
O=C(O)CC1OC(=O)c2c(O)cccc21 (stereo not given)	inactive	–
CO[C@H]1/C=C/CC[C@@H](S[C@@H]2O[C@H](CO)[C@@H](O)[C@H](O)[C@H]2O)CC(=O)O[C@@H](/C(C)=C/[C@H](C)C(=O)CCCC2CC(=O)NC(=O)C2)[C@@H](C)[C@@H]1O	–	-23.8% [at 0.021 µM] (inactive)

SMILES	outcome	activity change, negative = inhibition
CC1(C)CCC[C@]2(C)[C@@H]1CC[C@@]13C[C@@H](CC[C@H]12)C(C)(O)C3 (stereo not given in full)	inactive	–
C=C[C@@]1(C)CC[C@@H]([C@H](C)C(=O)/C=C/C(C)C)O1	inactive	–
C1=C2CCCN[C@@H]2[C@@H]2CCN3CCCC[C@@H]3[C@H](C1)C2	inactive	–
C=C1CC[C@@H](O[C@H]2C[C@@](O)([C@H](C)NC(=O)c3[nH]c(C)c(Cl)c3Cl)[C@H](O)[C@@H](C)O2)[C@@H]2C=C[C@H](C)C(/C(O)=C3/C(=O)[C@H](C(C)C)N([C@@H]4O[C@H](C)[C@H](OC(N)=O)[C@H](OC(C)=O)[C@@H]4OC)C3=O)[C@@H]12 (stereo not given in full)	inactive	–
Cc1cc(O)cc2oc(C[C@H](C)O)cc(=O)c12	inactive	–
CNc1ccc(Cl)cc1C(=O)OC[C@]1(C)[C@H]2CC[C@]3(C)[C@@H](C[C@@H](OC)[C@H](C)[C@H]3C3=C(O)C(=O)OC3O)[C@]2(C)CC[C@H]1O (stereo not given in full)	inactive	–
COC(=O)c1cccc2oc(-c3cccc4oc(-c5c(C)cccc5O)nc34)nc12	inactive	–
C=C[C@]1(C)CC[C@@H]([C@H](C)C(=O)CC=C(C)C)O1	inactive	–
C=C1C[C@@]23C=CC(=O)[C@@](C)(CCC(=O)Nc4c(O)ccc(C(=O)O)c4O)C2C[C@@H]1CC3 (stereo not given in full)	inactive	–
COc1cc2c(cc1OC)[C@@H](c1ccc3c(c1)OCO3)C(C)C(C)C2=O (stereo not given in full)	inactive	–
C[C@@H](CCC[C@]1(C)C(=O)C=C[C@]23C[C@H]4C[C@H](O[C@@]4(C)C2)C31)C(=O)N[C@@H](CO)C(=O)O (stereo not given in full)	inactive	–
O=Cc1ccc2n1C[C@@]1(C[C@H](O)[C@@H](CO)O1)OC2	inactive	–
C=CC(C)(C)C(=O)[C@@H](C)[C@@H]1CC[C@](C)(C=C)O1	inactive	–
CC(C)=CCC[C@]1(C)[C@H]2CC(=O)[C@@]3(CO3)[C@@H]1C2	inactive	–
OCc1ccc2ocnc2c1	inactive	–
COc1cc(/C=C/C(=O)O)ccc1O	inactive	–
CC[C@@H](C)[C@H]1NC(=O)C(CC(C)C)NC(=O)[C@@H](CC(C)C)NC(=O)[C@H](Cc2c[nH]c3ccccc23)NC(=O)CNC(=O)[C@@H](CC(N)=O)NC1=O (stereo partly drawn) (cyclo(GW[dL][ξL][dI][dN]))	inactive	–
COc1ccc([C@@H]2c3cc4c(cc3C(=O)C(C)C2C)OCO4)cc1OC (stereo not given in full)	inactive	–
O=C(O)[C@@]12COC3(O)C1CCN1CC[C@H]3[C@@H]1c1c2[nH]c2ccccc12	inactive	–
C=C[C@]1(C)CC[C@@H]([C@H](C)C(=O)/C=C/C(C)C)O1	inactive	–
